This is part of a sample that, as a whole, favours compounds with a hit. Of some 79,000 tested, about 15% had one in any assay. Activity calls are given as the source filed them. No stated cut-off is given here; in the data, active means growth inhibition above about 70%; inactive means the rest.

One assay in a line: NCI Yeast Anticancer Drug Screen. Data for the rad50 strain (AID 155).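 Further: 0% = growth of vehicle-only cultures of the same strain.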 The note with it: S. cerevisiae rad50 strain growth inhibition; at 100.0 µM; hits give high values. Put shortly:
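Vehicle-treated cultures provide the reference for the growth inhibition reported for compound-exposed, repair-deficient yeast.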
On to `C/C(=N\NC(=S)SCc1ccccc1)c1ccccn1`, for which the growth inhibition is 92% (active).

Regarding `CC[C@@]1(O)C(=O)OCc2c1cc1n(c2=O)Cc2cc3c(N)cccc3nc2-1`, the growth inhibition was 83% (active).

In the case of `CN(C)c1ccc(Sc2ccc3nc(N)nc(N)c3c2)cc1`, the growth inhibition is 40% (inactive).

For `CC(=O)OCCOCNC(=S)N/N=C(\C)c1cnccn1`, the growth inhibition was 85% (active).

Regarding `COc1ccc(C2c3cc4c(cc3OC(C)(O)C2C)OCO4)c(OC)c1` (stereo not drawn), the growth inhibition is 98% (active).

On to `COc1cc(C2SCC(=O)N2c2ccc(-c3ccc(-n4c(-c5ccccc5)nc5ccccc5c4=O)cc3)cc2)cc(OC)c1OC` (stereo not drawn), for which the growth inhibition was 1% (inactive).

For `COc1ccc(Br)c(C(=O)Sc2nnnn2-c2cccc(Cl)c2)c1`, the growth inhibition is 93% (active).

Take `O=C(NNc1ccnc2cc(Cl)ccc12)/C(=C\c1ccccc1Cl)NC(=O)c1ccccc1`: the growth inhibition is 30% (inactive).

As to `CSC(=S)Nc1cccc(C)n1`, the growth inhibition is 79% (active).

As for `O=C(/C=C\c1ccc(Cl)cc1Cl)c1cccs1`, the growth inhibition is 5% (inactive).

As to `COc1ccc(-c2cn(-c3ccc(I)cc3)c3ncnc(N)c23)cc1`, the growth inhibition was -10% (inactive).

On to `CN(C)c1ccc(C(C#N)=C(C#N)C#N)cc1`, for which the growth inhibition was 62% (inactive).

In the case of `COc1cc(/C=C2\CCc3ccccc3C2=O)cc(OC)c1OC`, the growth inhibition is 72% (active).

Consider `CC(C)/C(Cl)=N\OC(=O)Nc1cccc(Cl)c1`, for which the growth inhibition was 3% (inactive).

Regarding `CC1(C)[C@@H]2CC[C@]1(C)[C@H](OC(=O)CSC#N)C2`, the growth inhibition was 96% (active).

Take `NNC(=O)CCc1ccc2ccc3ccccc3c2c1`: the growth inhibition was 58% (inactive).

For `COc1ccc(/C(C)=N/OC(=O)c2c(-c3ccccc3Cl)noc2C)cc1CN1CCOCC1`, the growth inhibition was 70% (active).

For the compound `C=CC(C)(O)CCC1C(=C)C(O)CC2C(C)(C)CCCC12C` (stereo not drawn), the growth inhibition is 84% (active).

Consider `S=C(Nc1ccc(Cl)c(Cl)c1)SCc1ccc2c(c1)OCO2`, for which the growth inhibition was 94% (active).

As for `COc1cc(C2C3=C(COC3=O)Oc3cc4c(cc32)OCO4)ccc1O` (stereo not drawn), the growth inhibition was 73% (active).

On to `S=C(Nc1ccc(Cl)cc1)SC1CCCCC1`, for which the growth inhibition was 99% (active).

`Nc1nc(-c2cccnc2)cc(-c2cc(-c3cccnc3)nc(N)n2)n1`: the growth inhibition was 8% (inactive).

In the case of `COC1=CC(=O)C2C(C1=O)C(c1ccc(Cl)cc1)[C@@H]2C` (stereo partly drawn), the growth inhibition is 98% (active).

On to `c1ccc(-c2nc3cccnc3s2)cc1`, for which the growth inhibition was 33% (inactive).

Turning to `O=[N+]([O-])c1cc(CCl)ccc1CCl`, the growth inhibition was 97% (active).

Take `COc1ccc(/C=C2\SC(=S)N(/C=C/c3nc4ccccc4[nH]c3=O)C2=O)cc1OC`: the growth inhibition is 85% (active).

For `CCCN(CCC)CC(O)c1cc(-c2ccc(Cl)cc2)nc2c(C)c(Cl)ccc12` (stereo not drawn), the growth inhibition was 93% (active).

As for `O=C(Nc1ccccc1)OCCc1ccc(Cl)c(Cl)c1`, the growth inhibition was 51% (inactive).

As for `CC(O)C(O)C(O)C(/C=N\Nc1ccccc1)=N/Nc1ccccc1` (stereo not drawn), the growth inhibition was 98% (active).

For the compound `C#CCCCc1ccccc1`, the growth inhibition was 65% (inactive).

Regarding `CC(=O)Cc1ccc[cH-]1.[Fe+2].c1cc[cH-]c1`, the growth inhibition was 62% (inactive).

For the compound `Cc1cc(I)ccc1N`, the growth inhibition is 93% (active).

Turning to `FC(F)(F)c1cc(NC(=S)N2c3ccccc3-n3cccc3C2c2cccnc2)cc(C(F)(F)F)c1` (stereo not drawn), the growth inhibition was 2% (inactive).

Turning to `CC(C)(CN1CCCCC1)C(=O)CC(SCCS(=O)(=O)O)c1ccc(Br)cc1` (stereo not drawn), the growth inhibition was 50% (inactive).

`C[Si](C)(C)CNC(=O)OCc1ccccc1`: the growth inhibition was 56% (inactive).

Take `CC(C(=O)N1C(=O)N(C(=O)[C@H](C)C(O)c2ccccc2)[C@H](c2ccccc2)[C@H]1c1ccccc1)[C@@H](O)c1ccccc1` (stereo partly drawn): the growth inhibition was 56% (inactive).

For the compound `Oc1cccc2c(Cl)ccnc12`, the growth inhibition was 97% (active).

With `O=C1C=CC(=C(c2ccccc2)c2ccccc2)c2ccccc21`, the growth inhibition was 10% (inactive).

As to `S=C(S)NN1CCOCC1`, the growth inhibition was 28% (inactive).

The next assay can be described thus: NCI Yeast Anticancer Drug Screen. Data for the mec2-1 strain (AID 157). The note with it: S. cerevisiae mec2-1 strain, at 1.2 µM, hits give high values. Put shortly:
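Test agents were screened against the mec2-1 yeast strain, with defined DNA repair or cell cycle alteration. Growth was scored as inhibition against vehicle-only controls.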
Regarding `C/C(=N\NC(=S)SCc1ccccc1)c1ccccn1`, the growth inhibition was 38% (inactive).

On to `CC[C@@]1(O)C(=O)OCc2c1cc1n(c2=O)Cc2cc3c(N)cccc3nc2-1`, for which the growth inhibition is -7% (inactive).

On to `CN(C)c1ccc(Sc2ccc3nc(N)nc(N)c3c2)cc1`, for which the growth inhibition was -28% (inactive).

`CC(=O)OCCOCNC(=S)N/N=C(\C)c1cnccn1`: the growth inhibition is -17% (inactive).

`COc1ccc(C2c3cc4c(cc3OC(C)(O)C2C)OCO4)c(OC)c1` (stereo not drawn): the growth inhibition was 3% (inactive).

`COc1cc(C2SCC(=O)N2c2ccc(-c3ccc(-n4c(-c5ccccc5)nc5ccccc5c4=O)cc3)cc2)cc(OC)c1OC` (stereo not drawn): the growth inhibition was 0% (inactive).

For `COc1ccc(Br)c(C(=O)Sc2nnnn2-c2cccc(Cl)c2)c1`, the growth inhibition was 13% (inactive).

With `O=C(NNc1ccnc2cc(Cl)ccc12)/C(=C\c1ccccc1Cl)NC(=O)c1ccccc1`, the growth inhibition is -5% (inactive).

`CSC(=S)Nc1cccc(C)n1`: the growth inhibition is -61% (inactive).

Regarding `O=C(/C=C\c1ccc(Cl)cc1Cl)c1cccs1`, the growth inhibition is -6% (inactive).

As for `COc1ccc(-c2cn(-c3ccc(I)cc3)c3ncnc(N)c23)cc1`, the growth inhibition is -4% (inactive).

As for `CN(C)c1ccc(C(C#N)=C(C#N)C#N)cc1`, the growth inhibition is 2% (inactive).

For the compound `COc1cc(/C=C2\CCc3ccccc3C2=O)cc(OC)c1OC`, the growth inhibition is -17% (inactive).

As to `CC(C)/C(Cl)=N\OC(=O)Nc1cccc(Cl)c1`, the growth inhibition was 0% (inactive).

Regarding `CC1(C)[C@@H]2CC[C@]1(C)[C@H](OC(=O)CSC#N)C2`, the growth inhibition is 4% (inactive).

Take `NNC(=O)CCc1ccc2ccc3ccccc3c2c1`: the growth inhibition is -1% (inactive).

Take `COc1ccc(/C(C)=N/OC(=O)c2c(-c3ccccc3Cl)noc2C)cc1CN1CCOCC1`: the growth inhibition was -25% (inactive).

Turning to `C=CC(C)(O)CCC1C(=C)C(O)CC2C(C)(C)CCCC12C` (stereo not drawn), the growth inhibition is -3% (inactive).

In the case of `S=C(Nc1ccc(Cl)c(Cl)c1)SCc1ccc2c(c1)OCO2`, the growth inhibition was -2% (inactive).

Take `COc1cc(C2C3=C(COC3=O)Oc3cc4c(cc32)OCO4)ccc1O` (stereo not drawn): the growth inhibition is -3% (inactive).

As to `S=C(Nc1ccc(Cl)cc1)SC1CCCCC1`, the growth inhibition was -17% (inactive).

For `Nc1nc(-c2cccnc2)cc(-c2cc(-c3cccnc3)nc(N)n2)n1`, the growth inhibition is 0% (inactive).

Consider `COC1=CC(=O)C2C(C1=O)C(c1ccc(Cl)cc1)[C@@H]2C` (stereo partly drawn), for which the growth inhibition was 34% (inactive).

Regarding `c1ccc(-c2nc3cccnc3s2)cc1`, the growth inhibition was -2% (inactive).

For the compound `O=[N+]([O-])c1cc(CCl)ccc1CCl`, the growth inhibition is 3% (inactive).

Turning to `COc1ccc(/C=C2\SC(=S)N(/C=C/c3nc4ccccc4[nH]c3=O)C2=O)cc1OC`, the growth inhibition was 3% (inactive).

As to `CCCN(CCC)CC(O)c1cc(-c2ccc(Cl)cc2)nc2c(C)c(Cl)ccc12` (stereo not drawn), the growth inhibition is -6% (inactive).

As for `O=C(Nc1ccccc1)OCCc1ccc(Cl)c(Cl)c1`, the growth inhibition was -3% (inactive).

As for `CC(O)C(O)C(O)C(/C=N\Nc1ccccc1)=N/Nc1ccccc1` (stereo not drawn), the growth inhibition is -4% (inactive).

Regarding `C#CCCCc1ccccc1`, the growth inhibition was -21% (inactive).

Turning to `CC(=O)Cc1ccc[cH-]1.[Fe+2].c1cc[cH-]c1`, the growth inhibition is -5% (inactive).

With `Cc1cc(I)ccc1N`, the growth inhibition is -3% (inactive).

Take `FC(F)(F)c1cc(NC(=S)N2c3ccccc3-n3cccc3C2c2cccnc2)cc(C(F)(F)F)c1` (stereo not drawn): the growth inhibition was -5% (inactive).

Regarding `CC(C)(CN1CCCCC1)C(=O)CC(SCCS(=O)(=O)O)c1ccc(Br)cc1` (stereo not drawn), the growth inhibition is 1% (inactive).

Consider `C[Si](C)(C)CNC(=O)OCc1ccccc1`, for which the growth inhibition is -2% (inactive).

Regarding `CC(C(=O)N1C(=O)N(C(=O)[C@H](C)C(O)c2ccccc2)[C@H](c2ccccc2)[C@H]1c1ccccc1)[C@@H](O)c1ccccc1` (stereo partly drawn), the growth inhibition is -5% (inactive).

With `Oc1cccc2c(Cl)ccnc12`, the growth inhibition was 39% (inactive).

For `O=C1C=CC(=C(c2ccccc2)c2ccccc2)c2ccccc21`, the growth inhibition was 0% (inactive).

For `S=C(S)NN1CCOCC1`, the growth inhibition is 80% (active).

Source of the values: PubChem BioAssay (NCI).
